TbPYK inhibitor = T. brucei pyruvate kinase inhibition. TbPYK enzyme, Kinase-Glo Plus ATP luminescence, 45 min. Q57TT1. actives 0.12% (n = 410,000). Potency, µM (series often up to 76.8 µM), without a hit: at the highest dose activity, negative = inhibition, hits mostly inhibitors. AID 624173; further: on the % scale 0 is the no-effect control and ±100 the full control effect; nearly all actives have a fitted effect of over 50% in size
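Screened from lowest to highest concentration, compounds were pinned into TbPYK/substrate mixtures, and ADP (130 uM final) was added. Plates sat at room temperature for 45 min prior to Kinase-Glo Plus detection by luminescence.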
Sm TGR inh = inhibitors of Schistosoma mansoni thioredoxin glutathione reductase; Q962Y6; purified TGR, DTNB reduction, TNB absorbance 405 nm; Potency, µM (highest dose often 114 µM), for inactives: at the top dose activity change, negative = inhibition, most hits filed as inhibitors; actives 3% (n = 360,000); further: on the % scale 0 is the no-effect control and ±100 the full control effect; nearly all actives have a fitted effect of over 60% in size
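TGR 20 nM + NADPH 100 uM (dispensed conc.), cpd preinc 15 min RT; start with NADPH (500 uM addition) then DTNB (15 mM addition). Kinetic TNB absorbance, 405 nm filter. Four-parameter Hill fit across titration.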
AmpC detergent = inhibitors of E. coli AmpC beta-lactamase with detergent; actives 0.041% (n = 370,000); Potency, µM (top dose mostly 114 µM), for inactives: at the top dose activity change, negative = inhibition, hits mostly inhibitors; AmpC hydrolysis of nitrocefin, absorbance 480 nm, 0.01% Triton; P00811; AID 485294;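 further: 0% = no-compound wells and -100% = no-enzyme wells; nearly all actives have a fitted effect of over 25% in size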
Target sequence (P00811 whole entry, looked up): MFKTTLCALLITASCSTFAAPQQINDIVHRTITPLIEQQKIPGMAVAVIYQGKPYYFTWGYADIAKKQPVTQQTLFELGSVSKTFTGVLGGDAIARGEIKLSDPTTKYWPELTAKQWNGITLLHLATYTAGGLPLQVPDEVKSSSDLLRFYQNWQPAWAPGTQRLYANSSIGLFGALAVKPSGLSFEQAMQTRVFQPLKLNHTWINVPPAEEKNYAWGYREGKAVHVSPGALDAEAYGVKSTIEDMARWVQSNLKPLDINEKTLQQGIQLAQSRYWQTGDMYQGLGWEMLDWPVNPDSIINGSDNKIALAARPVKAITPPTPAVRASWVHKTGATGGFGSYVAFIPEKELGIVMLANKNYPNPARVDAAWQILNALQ
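20 mM phosphate pH 7.0 + 0.01% (detergent screen) or 0.0001% Triton X-100; 5.3 nM AmpC reagent; cpd preinc 15 min RT; nitrocefin (800 uM stock) to start; A480 q20 s × 4 min; Activity was normalised to no-enzyme and no-compound control wells.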
RE007 growth inh = less growth of the S. pombe RE007 Vpr strain. AID 651644. actives 0.21% (n = 360,000). S. pombe RE007 Vpr strain, BacTiter-Glo ATP luminescence, 24 h. Potency, µM (highest dose often 92.2 µM), for inactives: at the highest dose activity change, negative = less growth, most hits filed as inhibitors; active means well fitted falling curve with a large enough effect; inconclusive means small, poorly fitted or top-dose-only effect; inactive means no such curve, though single readings can be large or run the other way; further: on the % scale 0 is the no-effect control and ±100 the full control effect; nearly all actives have a fitted effect of over 50% in size
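Fission yeast strain RE007, carrying one chromosomally integrated HIV-1 vpr copy, was seeded at OD 0.01 in PMG+AL medium with 23 nL pinned compound. After 24 h at 30 °C and 99% humidity, viability was read by BacTiter-Glo luminescence.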
AmpC inh no detg = inhibitors of E. coli AmpC beta-lactamase without detergent | AmpC nitrocefin hydrolysis, absorbance 480 nm, 0.0001% Triton | Potency, µM (highest dose often 57.1 µM), for inactives: at the top dose activity change, negative = inhibition, usual class: inhibitors | actives 0.52% (n = 330,000) | AID 485341;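 further: plate controls were no compound for no effect and no enzyme for full effect; nearly all actives have a fitted effect of over 20% in size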
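20 mM phosphate pH 7.0 + 0.01% (detergent screen) or 0.0001% Triton X-100; 5.3 nM AmpC reagent; cpd preinc 15 min RT; nitrocefin (800 uM stock) to start; A480 q20 s × 4 min; Activity was normalised to no-enzyme and no-compound control wells.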
SARS PLpro yeast = blocks SARS-CoV papain-like protease in a yeast assay; actives 0.19% (n = 330,000); S. cerevisiae expressing SARS-CoV PLpro, growth rescue; AID 485353; Potency, µM (series often up to 32.9 µM), for inactives: at the top dose activity, positive = growth rescue, most hits filed as activators; calls by dose curve; further: 0% is about no effect; nearly all actives have a fitted effect of over 55% in size
Active calls of the source: *; ? = inconclusive; . = no result given; [ ] = remark or other dose. An excerpt weighted towards active compounds, which were near 3.3% of everything screened. Unless noted, the call rests on the fitted dose curve; in most records, active means well fitted curve in the direction sought with a large enough effect; inconclusive means small, poorly fitted or top-dose-only effect, or another doubt; inactive means no such curve, though single readings can be large; an effect the other way counts as inactive or inconclusive. Potency means the concentration at half of the fitted maximal effect.

SMILES	TbPYK inhibitor	Sm TGR inh	AmpC detergent	RE007 growth inh	AmpC inh no detg	SARS PLpro yeast
CC(C)OC(=O)c1nn2c(C(F)(F)F)cc(-c3ccco3)nc2c1Cl	3%	-13%	-2%	-1%	-16%	-10%
CO[C@H]1C[C@@H]2CC[C@@H](C)[C@@](O)(O2)C(=O)C(=O)N2CCCC[C@H]2C(=O)O[C@H]([C@H](C)C[C@@H]2CC[C@@H](OCCO)[C@H](OC)C2)CC(=O)[C@H](C)/C=C(\C)[C@@H](O)[C@@H](OC)C(=O)[C@H](C)C[C@H](C)/C=C/C=C/C=C/1C	3%	.	.	.	.	.
COc1ccc(NC(=O)CSC2=Nc3ccccc3C3=NC(CCC(=O)NCc4ccc(F)cc4)C(=O)N23)cc1Cl (stereo not given)	0%	-2%	-10%	.	.	.
Cc1cc(NS(=O)(=O)c2ccccc2)cc(Cl)c1O	-10%	?	-6%	-6%	-43%	1%
O=C1NC(=O)C(=Cc2ccc(N3CCN(C(=O)c4ccccc4)CC3)c([N+](=O)[O-])c2)C(=O)N1	?	11µM*	-6%	-3%	-19%	2%
O=S(=O)(c1ccc(Cl)cc1Cl)n1ccnc1	2%	32%	-2%	.	.	.
CSCCC1Nc2ccc(S(=O)(=O)N3CCOCC3)cc2NC1=O (stereo not given)	-12%	50µM*	-18%	32%	-11%	3%
O=S(=O)(O)c1cc(O)ccc1O	-6%	-20%	3%	-3%[18.4 µM]	-20%	-5%
Cc1cc(Cl)ccc1NNC(N)=S	-6%	?	0%	16µM*	-6%	-19%
Cc1cc(SCC(=O)N/N=C/c2ccc(O)c(O)c2O)c(C)cc1Br	10%	35µM*	0%	?	18µM*	?
CN(Cc1cc(Cl)cc(Cl)c1)CC(C(=O)c1ccccc1)c1ccccc1 (stereo not given)	3%	.	.	12%	.	.
C=CCN1C(=O)NC(=O)/C(=C/c2cc3c4c(c2)CCCN4CCC3)C1=O	-21%	8.9µM*	-13%	-1%	13%	-3%
CCOc1ccc(-c2nc(S(=O)(=O)c3ccccc3)c(N3CCC(C(N)=O)CC3)o2)cc1	15%	35µM*	3%	-10%	16%	7%
Cc1nnc(-c2ccccc2)c(=O)n1/N=C/c1c(O)ccc2ccccc12	9%	-1%	-7%	1%	-23%	3.2µM*
O=C(CCl)N1c2ccccc2CCc2ccccc21	.	11µM*	2%	.	-1%	-2%
Cc1cccc(N/N=C/c2ccc(O)c(O)c2O)c1	-19%	7.1µM*	-6%	15%	?	-1%
O=C(NCCSCc1ccccc1)C1CCN(S(=O)(=O)Cc2ccccc2)CC1	2%	0%	22%	.	.	.
C=C(C=O)CC1CC(O)[C@]2(C)OC3CC4OC5C[C@]6(C)O[C@]7(C)CCC8OC9C[C@]%10(C)OC%11C(C)=CC(=O)OC%11CC%10OC9C[C@@H](C)C8OC7CC6O[C@]5(C)CC5OC5C4OC3CC2O1 (stereo not given in full)	-2%	11µM*	3%	819%	142%	0%
Cc1cccc(OCC(=O)N/N=C/c2sc(=O)n(Cc3cccc(C(=O)O)c3)c2Cl)c1	-12%	25µM*	-4%	-10%	-35%	0%
Cc1ccc(-n2cc(C(=O)Oc3ccc(F)cc3)c3ccccc3c2=O)cc1	-1%	35µM*	-1%	.	.	.
CCOC(=O)c1c(-c2ccccc2)csc1NC(=O)/C(C#N)=C\c1ccc(O)c(OC)c1	-5%	.	.	-13%	.	.
O=C(CSc1nc2c(c(=O)n1-c1ccc(F)cc1)SCC2)NCc1ccco1	-3%	40µM*	4%	13%	-19%	3%
Oc1c(Br)cc(Br)cc1CNc1ccc(F)cc1	-7%	?	2%	?	?	-3%
O=C(/C=C/c1ccco1)NCC(=O)N/N=C/c1ccc([N+](=O)[O-])cc1	?	8.9µM*	3%	-15%	-30%	-2%
O=C(NC(=S)Nc1ccc(Br)cn1)c1cccnc1	2%	14%	0%	-4%	17%	0%
SMILES	TbPYK inhibitor	Sm TGR inh	AmpC detergent	RE007 growth inh	AmpC inh no detg	SARS PLpro yeast
O=CN1CCN(C2CC(=O)N(c3ccc(Br)cc3)C2=O)CC1 (stereo not given)	0%	?	?	?	4%	-11%
O=C(Oc1cccc2cccnc12)c1ccc(N2C(=O)C3C4CCC(C4)C3C2=O)cc1 (stereo not given)	3%	-1%	6%	?	-9%	13%
O=C(NCc1cccnc1)/C(=C\c1ccc(-c2cccc(Cl)c2)o1)S(=O)(=O)c1ccccc1	-10%	18µM*	5%	-12%	2%	?
NNC(=O)c1oc2nc(-c3ccco3)cc(-c3ccco3)c2c1N	4%	17%	9%	4%	32%	-2%
CCCOc1ccc(C(=O)Nc2ccc(NC(=O)c3ccccc3)c(C)c2)cc1	5%	-11%	-2%	.	.	.
O=C(NC(=S)Nc1cccc2ncccc12)c1cccs1	3%	4µM*	-1%	-27%	-12%	-1%
c1ccc(Nc2cccc(Nc3ccccc3)c2)cc1	-4%	35µM*	3%	?	-20%	-52%
CCOC(=O)c1nn(-c2cccc(Cl)c2)c2nc(Nc3ccccc3)cc(=O)n12	-4%	-5%	-12%	-25%	68%	5%
COC1=CC(=O)C=C(OC)C1=O	?	.	.	-15%[18.4 µM]	.	.
O=C(/C=C/c1ccco1)Nc1ccc(F)cc1	1%	7.1µM*	-10%	.	-24%	-3%
Cc1ccc(N=C2NC(=O)/C(=C\c3ccco3)S2)cc1	-17%	-28%	-15%	?	-44%	-5%
CCCCn1c(SCC(=O)NCc2ccco2)nnc1-c1ccco1	-25%	45µM*	1%	17%	-1%	4%
CC(=O)c1c(C)[nH]c(C(=O)CSc2nnc(-c3ccco3)n2Cc2ccccc2)c1C	-4%	40µM*	?	10%	88%	-9%
COC(=O)c1ccccc1NC(=S)NC(=O)c1ccc(C)cc1	4%	11µM*	-14%	-13%	-26%	-64%
COc1cccc(N2CCN(C(=O)c3cccc(NC(=O)c4nsc5ccccc45)c3)CC2)c1	1%	8%	1%	.	.	.
CCc1ccc(S(=O)(=O)c2cnc3ccc(OC)cc3c2N2CCCC(C)C2)cc1 (stereo not given)	3%	2%	?	.	.	.
CC1=C(C(=O)Nc2cccnc2)C(c2ccccc2)n2nc(SCc3ccccc3F)nc2N1 (stereo not given)	3%	-9%	-8%	.	.	.

From PubChem BioAssay
